# KCNQ2 pot – potentiators of rat KCNQ2 potassium channel | CHO-K1 KCNQ2, FluxOR thallium flux fluorescence; active compounds read high | B-score at 10 µM | AID 2239 | 310,000 compounds, 0.54% hits;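 active = fluorescence ratio B-score at least 3 SD of library B-scores, with initial fluorescence B-score within 3 of them, cut at about 5.3 in these data; same plate scores as AID 2156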;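 note: B-score of peak minus minimum over baseline fluorescence ratio after K+ and Tl+ stimulus; positive B-score means potentiation of KCNQ2 with more thallium influx and brighter signal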
# KCNQ2 inh – inhibitors of rat KCNQ2 potassium channel; O88943; CHO-K1 KCNQ2, FluxOR thallium flux, 20 min; active compounds read low; B-score at 10 µM; 310,000 compounds, 1.1% hits;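 active = fluorescence ratio B-score at most minus 3 library SDs, with starting brightness B-score within 2 library SDs, cut at about -5.5 in these data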
# Kir21 conf inh – confirmation of mouse Kir2.1 potassium channel inhibitors | shares compounds with KCNQ2 pot | Tl flux remaining, % of negative control (active compounds read low), % at 10 µM | 2,300 compounds, 41% hits | AID 2032 | Kir2.1-expressing cells, FluxOR thallium flux fluorescence; active compounds read low;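 active = Primary-screen hit whose thallium flux fell at least 3 control SD below untreated wells in both duplicates, with normal baseline fluorescence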;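 note: 0% = blank wells without stimulus and 100% = stimulated no-compound controls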
# HEK293 ctr – parental HEK293 activity in Kir2.1 inhibitor counter-screen; shares compounds with KCNQ2 pot; parental HEK293 cells, FluxOR thallium flux fluorescence; 0% = unstimulated blank wells; FluxOR signal as % of negative control (100 = no effect), % at 10 µM; 2,300 compounds, 19% hits;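 active = dye signal at least 3 control SD above or below untreated wells in both duplicates, raw fluorescence within 3, either direction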;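 note: percent is based on the flux ratio of peak minus minimum fluorescence over baseline F0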
# CHO-K1 Tl ctr – parental CHO-K1 activity in KCNQ2 potentiator counter-screen; shares compounds with KCNQ2 pot; activity increase over 3SD of controls, % at 10 µM; 1,200 compounds, 43% hits; parental CHO-K1 cells, FluxOR thallium flux fluorescence; zero = vehicle mean+3SD, 100% = vehicle-minus-blank window;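 active = signal rise of at least 3 SD above the untreated control mean, in both duplicate wells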;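 note: counter screen of KCNQ2 potentiator hits so any rise reflects channel-independent effects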
# KCNQ1 pot spec – tests whether KCNQ2 potentiators also act on human KCNQ1; shares compounds with KCNQ2 pot; CHO KCNQ1 stable, FluxOR thallium flux fluorescence; beyond 3SD, as % of vehicle-control signal; activation over 3SD threshold, % at 10 µM; 1,200 compounds, 28% hits;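 active = fluorescence ratio rise of at least 3 SD of vehicle wells above their mean, in both replicate wells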;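 note: 0% = vehicle mean plus 3 SD and 100% = vehicle minus unstimulated blank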
# KCNQ2 pot conf – confirmation of rat KCNQ2 potassium channel potentiators; shares compounds with KCNQ2 pot; CHO-KCNQ2 cells, FluxOR thallium flux fluorescence; potentiation, less the hit threshold, % at 10 µM; 1,200 compounds, 68% hits; AID 2287;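 active = fluorescence ratio rising 3 SD or more over the vehicle control mean in both replicates, plus primary screen hit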;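 note: peak minus minimum thallium fluorescence divided by baseline after K/Tl stimulus; 0% = vehicle mean plus 3 SD and 100% = vehicle minus unstimulated blank difference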
# Kir21 spec – tests whether KCNQ2 potentiators also affect mouse Kir2.1; shares compounds with KCNQ2 pot; HEK293 Kir2.1, FluxOR thallium flux fluorescence; activity over 3SD threshold, % at 10 µM; 1,200 compounds, 2% hits; AID 2345;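 active = fluorescence ratio rise of at least 3 SD above the vehicle-control mean, seen in both replicates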;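 note: 0% = vehicle mean plus 3 SD and 100% = vehicle minus no-stimulus blank window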
# KCNQ2 W236L MoA – potentiates the retigabine-insensitive rat KCNQ2 W236L mutant channel; shares compounds with KCNQ2 pot; 940 compounds, 10% hits; current increase over 3SD of negative controls (%), active compounds read high, % at 25 µM; CHO KCNQ2-W236L, automated patch clamp current;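 active = current increase at least 3 SD of the untreated controls above them in both duplicate recordings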
# Target sequence (O88943 whole entry W236L, looked up): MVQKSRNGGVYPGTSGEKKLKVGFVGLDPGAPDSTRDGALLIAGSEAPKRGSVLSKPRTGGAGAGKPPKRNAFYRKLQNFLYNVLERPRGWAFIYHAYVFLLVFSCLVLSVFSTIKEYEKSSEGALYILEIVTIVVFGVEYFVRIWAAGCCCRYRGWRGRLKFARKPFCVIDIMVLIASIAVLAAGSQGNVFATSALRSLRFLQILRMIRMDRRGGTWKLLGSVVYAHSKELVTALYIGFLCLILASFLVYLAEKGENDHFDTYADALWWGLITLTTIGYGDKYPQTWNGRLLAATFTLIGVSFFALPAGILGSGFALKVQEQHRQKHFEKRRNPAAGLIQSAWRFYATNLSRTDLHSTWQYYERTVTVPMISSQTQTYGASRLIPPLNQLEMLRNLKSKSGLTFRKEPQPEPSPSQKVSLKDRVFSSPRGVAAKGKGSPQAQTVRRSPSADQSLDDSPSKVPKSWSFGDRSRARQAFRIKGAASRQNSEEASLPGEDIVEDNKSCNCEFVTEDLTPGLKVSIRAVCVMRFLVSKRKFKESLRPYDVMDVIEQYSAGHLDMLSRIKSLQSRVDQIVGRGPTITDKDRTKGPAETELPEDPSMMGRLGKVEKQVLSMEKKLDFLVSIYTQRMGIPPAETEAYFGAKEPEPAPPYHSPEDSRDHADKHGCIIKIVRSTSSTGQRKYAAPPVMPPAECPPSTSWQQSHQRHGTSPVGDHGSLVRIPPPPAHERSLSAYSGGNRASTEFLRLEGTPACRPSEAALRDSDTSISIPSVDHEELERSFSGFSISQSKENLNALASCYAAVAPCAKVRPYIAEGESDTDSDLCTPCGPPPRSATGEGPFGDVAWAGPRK
# Starred values were filed as active, the others as inactive; i = inactive; nt = no result given. An excerpt weighted towards active compounds, which were near 1.6% of everything screened.
SMILES,KCNQ2 pot,KCNQ2 inh,Kir21 conf inh,HEK293 ctr,others
CCC(C(=O)OCC(=O)NC(=O)c1ccccc1OC)c1ccccc1 (stereo unspecified),nt,i,69.5%*,i,
Cc1ccc(/C(O)=C2\C(=O)C(=O)N(CC(C)O)C2c2ccc(N(C)C)cc2)cc1 (stereo unspecified),0.74,i,nt,nt,
N#C/C(=C\c1ccc(Cl)cc1)c1n[nH]c(Cn2cncn2)n1,nt,i,nt,nt,
CC(=O)N(CCC(Cc1ccccc1)c1ccco1)Cc1ccco1 (stereo unspecified),-6.04,-6.04*,37.5%*,i,
O=C(O)c1cc(-c2cccs2)nn1-c1cccc(Cl)c1,8.88*,i,i,i,CHO-K1 Tl ctr=15.5*;KCNQ1 pot spec=27.8*;KCNQ2 pot conf=-7.1;Kir21 spec=-12.3;KCNQ2 W236L MoA=i
COc1ccc(CCNC2CCc3ccccc3C2)cc1 (stereo unspecified),2.77,i,40.0%*,i,
O=C(CC1CC2CCC1C2)NCc1cccs1 (stereo unspecified),5.35*,i,i,i,CHO-K1 Tl ctr=-18.4;KCNQ1 pot spec=26.6*;KCNQ2 pot conf=12.7*;Kir21 spec=-35.5;KCNQ2 W236L MoA=i
Cc1cc(OCC(=O)NCC(c2cccs2)N2CCOCC2)ccc1C(C)C (stereo unspecified),nt,i,nt,nt,
O=C1CSC(c2ccc(Cl)cc2)N1C1CCCCC1 (stereo unspecified),nt,i,64.0%*,i,
Nc1ccn(Cc2ccc(F)cc2)n1,nt,i,nt,nt,
O=C(c1ccc(Cl)cc1Cl)N1CCC(C(=O)N2CCOCC2)CC1,1.03,i,nt,nt,
CCn1ncc([N+](=O)[O-])c1C(=O)Nc1c(C)cccc1C,13.8*,i,i,i,CHO-K1 Tl ctr=-17.7;KCNQ1 pot spec=-0.2;KCNQ2 pot conf=-11.1;Kir21 spec=-29.4
C=CCc1cc(OC)ccc1OCCOCCN1CCc2ccccc2C1,nt,i,18.0%*,i,
CCC(CC)C1C(C#N)=C(N)Oc2cc(C)oc(=O)c21 (stereo unspecified),0.34,i,nt,nt,
Cc1cccc(N(C)S(=O)(=O)c2csc(C(N)=O)c2)c1,nt,i,nt,nt,
Cc1ccc(C(=O)N[C@H](C(=O)Nc2sccc2C(N)=O)C(C)C)cc1,nt,i,nt,nt,
COCCCn1c(SCC(=O)NC(C)(C)C)nnc1-c1cccs1,0.45,i,nt,nt,
Nc1ccccc1C(=O)NNC1=C(C(=O)C(F)(F)F)CCC1,6.81*,i,i,i,CHO-K1 Tl ctr=17.7*;KCNQ1 pot spec=-14.1;KCNQ2 pot conf=-0.3;Kir21 spec=-29.1;KCNQ2 W236L MoA=i
N/C(COc1cccc(C(F)(F)F)c1)=N\NC(=O)c1cccnc1Oc1ccccc1,nt,i,nt,nt,
O=C(Nc1sc2c(c1C(=O)O)CCC2)C(=O)N1CCOCC1,0.12,i,nt,nt,
COc1ccc(C(=O)Nc2c(O)ccc3ccccc23)cc1OC,0.97,i,nt,nt,
S=c1[nH]cnc2scc(-c3ccc(Br)cc3)c12,5.61*,i,i,194.0%*,CHO-K1 Tl ctr=-3.2;KCNQ1 pot spec=-17.2;KCNQ2 pot conf=-4.6;Kir21 spec=-20.3;KCNQ2 W236L MoA=i
N#C/C(=C\Nc1ccc(Cl)cc1)S(=O)(=O)c1ccccn1,0.6,i,nt,nt,
CCOc1ccc(NC(=O)CN(C)C(=O)c2cc([N+](=O)[O-])ccc2N2CCOCC2)cc1OCC,nt,i,nt,nt,
Cc1cc(C)c(C)c(S(=O)(=O)NCc2ccco2)c1C,nt,i,54.5%*,i,
SMILES,KCNQ2 pot,KCNQ2 inh,Kir21 conf inh,HEK293 ctr,others
Cc1ccc(C(C)C)c(OCCNCc2ccccc2)c1,1.12,i,16.5%*,i,
CCOC(=O)c1cc2c(=O)c3ccccc3oc2nc1C,0.29,i,nt,nt,
Cc1c(NC(=O)COC(=O)c2ccc(Br)o2)c(=O)n(-c2ccccc2)n1C,nt,i,i,i,
Cn1c(SCC(=O)Nc2nccs2)nnc1-c1ccccn1,1.16,i,nt,nt,
Cc1cccc(Cc2ncc(C(F)(F)F)cc2Cl)c1,1.52,i,nt,nt,
Cc1nc2ccccc2c(=O)n1/N=C/c1cccs1,nt,i,nt,nt,
CC(NS(=O)(=O)c1ccc(Br)s1)c1ccccc1 (stereo unspecified),0.04,i,49.5%*,i,
C[n+]1ccc(C(=O)N/N=C/c2ccco2)cc1,0.77,i,nt,nt,
O=C(CSc1nncs1)Nc1nnc(-c2ccccc2)o1,nt,i,nt,nt,
CC(=O)N(CC(C)(C)CC=C(C)C)c1ccccc1,nt,i,54.5%*,i,
COc1cc(C)c(S(=O)(=O)NOCc2ccccc2)c(C)c1C,nt,i,i,i,
CCOCCCNC(=O)CNC(=S)N(Cc1ccc(C)cc1)Cc1ccco1,nt,i,nt,nt,
CCCCOC(=S)NC(=O)c1sc2ccccc2c1Cl,17*,i,i,445.5%*,CHO-K1 Tl ctr=-3.4;KCNQ1 pot spec=47.1*;KCNQ2 pot conf=83.1*;Kir21 spec=-14.8;KCNQ2 W236L MoA=i
CCC[C@@H]1C[C@@]1(CCC)[C@@H](NP(=O)(c1ccccc1)c1ccccc1)c1ccc(C(=O)OC)cc1,nt,i,nt,nt,
CC1CCN(S(=O)(=O)N2CCC(C(=O)NCc3ccc4c(c3)OCO4)CC2)CC1,0.08,i,nt,nt,
COC(=O)c1cn(NC(=O)CCC2CCCC2)c(=O)c2ccccc12,28.1*,i,i,i,CHO-K1 Tl ctr=103.7*;KCNQ1 pot spec=-13.8;KCNQ2 pot conf=121.6*;Kir21 spec=-26.6;KCNQ2 W236L MoA=i
CC(C)c1ccc(-n2c(-c3ccccc3)c[n+]3c2CCc2ccccc2-3)cc1,-7.43,-7.43*,20.0%*,i,
Cc1ccc(S(=O)(=O)N(C)C)cc1NC(=O)CCCNC(=O)c1ccc(Cl)cc1,1.12,i,nt,nt,
CC(C)(C)OC(=O)NCCc1nnc(SCc2ccccc2Cl)o1,nt,i,nt,nt,
O=C(Cc1ccc(Cl)c(Cl)c1)Nc1ccc(S(=O)(=O)Nc2ncccn2)cc1,nt,i,nt,nt,
CC(C)(C)C(=O)Cn1c(=N)n(Cc2ccccc2Cl)c2ccccc21,nt,i,nt,nt,
COc1ccc(OCCCC(=O)Nc2cc(Cl)ccc2-n2cncn2)cc1,0.01,i,nt,nt,
Cc1ccc(NC(=S)NCc2cccs2)cc1,8.95*,i,i,i,CHO-K1 Tl ctr=-3.4;KCNQ1 pot spec=-11.8;KCNQ2 pot conf=13.9*;Kir21 spec=-29.3;KCNQ2 W236L MoA=i
COc1ccc(Br)cc1/C=N/NC(=O)CN1CCN(Cc2ccccc2)CC1,nt,i,nt,nt,
CCCCCOc1ccc(Br)cc1/C(C)=N/NC1=NCCN1,nt,i,16.0%*,i,

# From PubChem
